Laboratory results published in PubChem BioAssay (NCI).
Compounds without any hit were thinned out: in the full panel of roughly 79,000, 15% have a hit. Calls of active or inactive are those of the source. Cut-off read from the data, not from the text of the source: active = growth inhibition above about 70%; inactive = the rest.

Experiments:
[1] = NCI Yeast Anticancer Drug Screen. Data for the wt1 strain (AID 149);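 note: 0% = growth of vehicle-treated wt1 cultures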; conditions: S. cerevisiae wt1 strain (SPY 50644) growth inhibition, active compounds read high
Method in brief: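 wt1 yeast, compound-treated; % growth inhibition vs vehicle control.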

[2] = NCI Yeast Anticancer Drug Screen. Data for the rad50EPP+ strain (AID 151);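 note: 0% = growth of vehicle-treated control cultures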; conditions: S. cerevisiae rad50 mutant strain, active compounds read high
Method in brief: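 rad50EPP+ yeast treated with test compounds. Readout: growth vs vehicle control.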

[3] = NCI Yeast Anticancer Drug Screen. Data for the rad50 strain (AID 155);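 note: 0% = growth of vehicle-only cultures of the same strain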; conditions: S. cerevisiae rad50 strain growth inhibition, active compounds read high
Method in brief: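 Genetically altered yeast (DNA repair pathway); compound treatment; growth inhibition vs vehicle ctrl.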

[4] = NCI Yeast Anticancer Drug Screen. Data for the mec2-1 strain (AID 157); conditions: S. cerevisiae mec2-1 strain, active compounds read high
Method in brief: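 Growth inhibition is read against vehicle-treated controls after compound exposure of the mec2-1 yeast strain, which is defective in DNA damage repair or cell cycle control.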

[5] = NCI Yeast Anticancer Drug Screen. Data for the rad14 strain (AID 159);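 note: 0% = growth of vehicle-treated control cultures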; conditions: S. cerevisiae rad14 strain growth inhibition, active compounds read high
Method in brief: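 Test compounds were applied to a repair-deficient yeast strain. Its growth was then compared with that of cultures given vehicle alone, and inhibition was expressed relative to those controls.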

[6] = NCI Yeast Anticancer Drug Screen. Data for the sgs1 mgt1 strain (AID 161);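 note: 0% = growth of cultures given vehicle only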; conditions: S. cerevisiae sgs1 mgt1 strain, active compounds read high
Method in brief: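 Percent growth inhibition was derived by comparing compound-exposed mutant yeast with vehicle-exposed cultures. The strain carries alterations in DNA damage repair.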

[7] = NCI Yeast Anticancer Drug Screen. Data for the CLN2oe strain (AID 163);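 note: 0% = growth of vehicle-only control cultures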; conditions: S. cerevisiae CLN2oe strain, active compounds read high
Method in brief: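 Compound-treated yeast; growth vs vehicle ctrl = % inhibition. Genetically altered strain (cell-cycle control).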

[8] = NCI Yeast Anticancer Drug Screen. Data for the cln2 rad14 strain (AID 165);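 note: 0% = growth equal to vehicle treated cultures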; conditions: S. cerevisiae cln2 rad14 strain, active compounds read high
Method in brief: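 Growth inhibition, relative to vehicle-treated controls, is the read-out. The test organism is a yeast strain with defined genetic alterations, cln2 rad14.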

[9] = NCI Yeast Anticancer Drug Screen. Data for the bub3 strain (AID 167); conditions: S. cerevisiae bub3 mutant strain, active compounds read high
Method in brief: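 Yeast carrying a defined mutation is treated with each compound, and growth is compared with that of vehicle-exposed cells to give inhibition.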

[10] = NCI Yeast Anticancer Drug Screen. Data for the wt2 strain (AID 169);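 note: 0% = growth of vehicle-treated yeast cultures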; conditions: S. cerevisiae wt2 strain growth inhibition, active compounds read high
Method in brief: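 Compound exposure of yeast; growth compared with vehicle controls; inhibition reported.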

[11] = NCI Yeast Anticancer Drug Screen. Data for the mlh1 strain (AID 171);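 note: 0% = growth of vehicle-treated control cultures of the same strain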; conditions: S. cerevisiae mlh1 strain growth inhibition, active compounds read high
Method in brief: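 Compounds are applied to a genetically altered yeast strain, and its growth is compared with that of vehicle-treated cultures to give percent inhibition.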

[12] = NCI Yeast Anticancer Drug Screen. Data for the mlh1 rad18 strain (AID 175); conditions: S. cerevisiae mlh1 rad18 strain growth inhibition, active compounds read high
Method in brief: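 Cells of a genetically altered yeast strain, deficient in DNA damage repair, were treated with compound. Their growth was then compared with that of vehicle-treated cultures to give inhibition.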

[13] = NCI Yeast Anticancer Drug Screen. Data for the rad18 strain (AID 177); conditions: S. cerevisiae rad18 mutant growth inhibition, active compounds read high
Method in brief: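 Compounds are applied to a repair-deficient yeast strain, and growth is compared with that of vehicle-treated cultures to give percent inhibition.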

[14] = NCI Yeast Anticancer Drug Screen. Data for the mgt1 strain (AID 153); conditions: S. cerevisiae mgt1 mutant growth inhibition, active compounds read high
Method in brief: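 Growth inhibition relative to vehicle controls was scored for the mgt1 yeast strain after compound exposure.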

[15] = NCI Yeast Anticancer Drug Screen. Data for the sgs1 strain (AID 173);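 note: 0% = growth of vehicle-only control cultures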; conditions: S. cerevisiae sgs1 mutant, active compounds read high
Method in brief: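 Compounds applied to genetically altered yeast; growth compared with vehicle-treated cultures to give % inhibition.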

[16] = at 5.0 µM (retest, dose inferred, filed as 0.5)
[17] = at 50.0 µM (retest, dose inferred, filed as 5.0)

Measured: growth inhibition

Cc1ccc2c(/C=C/c3ccc(N(C)C)cc3)ccnc2c1C
inactive: [1]; at 1.2 µM -44% | [1]; at 3.7 µM -45% | [1]; at 11.0 µM -44% | [1]; at 33.0 µM -39% | [1]; at 100.0 µM 59% | [2]; at 1.2 µM -22% | [2]; at 3.7 µM -30% | [2]; at 11.0 µM -15% | [2]; at 33.0 µM 22% | [2]; at 100.0 µM 41% | [3]; at 1.2 µM -15% | [3]; at 3.7 µM -41% | [3]; [16] 9% | [3]; at 11.0 µM -20% | [3]; at 33.0 µM 14% | [3]; [17] 35% | [3]; at 100.0 µM 67% | [4]; at 1.2 µM -27% | [4]; at 3.7 µM -33% | [4]; [16] -7% | [4]; at 11.0 µM -42% | [4]; at 33.0 µM -16% | [4]; [17] 21% | [4]; at 100.0 µM 58% | [5]; at 1.2 µM -25% | [5]; at 3.7 µM -11% | [5]; at 11.0 µM -11% | [5]; at 33.0 µM -6% | [6]; [16] 33% | [7]; at 1.2 µM 26% | [7]; at 3.7 µM 34% | [7]; at 11.0 µM 26% | [7]; at 33.0 µM 39% | [8]; [16] 22% | [8]; [17] 61% | [8]; at 50.0 µM 29.9% | [9]; at 1.2 µM -8% | [9]; at 3.7 µM 7% | [9]; [16] 43% | [9]; at 11.0 µM 28% | [9]; at 33.0 µM 58% | [10]; at 1.2 µM -12% | [10]; at 3.7 µM -45% | [10]; at 11.0 µM -4% | [10]; at 33.0 µM 63% | [11]; at 1.2 µM -13% | [11]; at 3.7 µM -28% | [11]; at 11.0 µM -19% | [11]; at 33.0 µM 54% | [12]; [16] 1% | [12]; [17] 14% | [13]; at 1.2 µM 1% | [13]; at 3.7 µM -9% | [13]; at 11.0 µM -12% | [13]; at 33.0 µM 29% | [13]; at 100.0 µM 65%
active: [3]; at 50.0 µM 71.4% | [4]; at 50.0 µM 84.8% | [5]; at 100.0 µM 77% | [6]; [17] 87% | [6]; at 50.0 µM 86.5% | [7]; at 100.0 µM 71% | [9]; [17] 81% | [9]; at 50.0 µM 79.5% | [9]; at 100.0 µM 84% | [10]; at 100.0 µM 86% | [11]; at 100.0 µM 87% | [12]; at 50.0 µM 81.8%

O=Cc1ccccc1B(O)O
inactive: [1]; at 1.2 µM -3% | [1]; at 3.7 µM -1% | [1]; at 11.0 µM 66% | [2]; at 1.2 µM 43% | [14]; at 1.2 µM 0% | [14]; at 3.7 µM 2% | [3]; at 1.2 µM 31% | [3]; [16] 48% | [4]; at 1.2 µM 2% | [4]; at 3.7 µM 25% | [4]; [16] -25% | [5]; at 1.2 µM 3% | [5]; at 3.7 µM 13% | [6]; [16] -25% | [9]; at 1.2 µM -14% | [9]; at 3.7 µM -8% | [9]; [16] -83% | [10]; at 1.2 µM 0% | [10]; at 3.7 µM 1% | [11]; at 1.2 µM 8% | [11]; at 3.7 µM 14% | [15]; at 1.2 µM 18% | [15]; at 3.7 µM 66% | [12]; [16] -48% | [13]; at 1.2 µM 1% | [13]; at 3.7 µM 34%
active: [1]; at 33.0 µM 99% | [1]; at 100.0 µM 99% | [2]; at 3.7 µM 79% | [2]; at 11.0 µM 94% | [2]; at 33.0 µM 97% | [2]; at 100.0 µM 99% | [14]; at 11.0 µM 76% | [14]; at 33.0 µM 99% | [14]; at 100.0 µM 99% | [3]; at 3.7 µM 79% | [3]; at 11.0 µM 96% | [3]; at 33.0 µM 99% | [3]; [17] 95% | [3]; at 50.0 µM 98.8% | [3]; at 100.0 µM 99% | [4]; at 11.0 µM 97% | [4]; at 33.0 µM 99% | [4]; [17] 96% | [4]; at 50.0 µM 99.6% | [4]; at 100.0 µM 100% | [5]; at 11.0 µM 90% | [5]; at 33.0 µM 99% | [5]; at 100.0 µM 99% | [6]; [17] 95% | [6]; at 50.0 µM 98.9% | [9]; at 11.0 µM 81% | [9]; at 33.0 µM 98% | [9]; [17] 95% | [9]; at 50.0 µM 99% | [9]; at 100.0 µM 99% | [10]; at 11.0 µM 77% | [10]; at 33.0 µM 100% | [10]; at 100.0 µM 99% | [11]; at 11.0 µM 86% | [11]; at 33.0 µM 99% | [11]; at 100.0 µM 99% | [15]; at 11.0 µM 96% | [15]; at 33.0 µM 99% | [15]; at 100.0 µM 99% | [12]; [17] 94% | [12]; at 50.0 µM 99.5% | [13]; at 11.0 µM 94% | [13]; at 33.0 µM 98% | [13]; at 100.0 µM 99%
